# “And” between values parts separate entries of the source, which are not always exact repeats. Identical values can stand only once. The source made the active and inactive calls. Unless noted, how the calls were made is not given here.
# Experiments:
# [1] = test system: Aerobactin synthetase IucA (Klebsiella pneumoniae); test: IucA aerobactin synthetase inhibitors, biochemical, Tocris library, absorbance (AID 1345561); conditions: purified IucA enzyme assay, absorbance (OD) read-out; stronger effect = lower value;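 tested at 8 µM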;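 further: 100% = enzyme without compound and 0% = no enzyme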
# [2] = sensitizers of A549 cells to miR-34 induction, primary screen, imaging, A549 dox-inducible miR-34, nuclei and caspase counts (AID 1347080;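 active means compounds whose cell count with miR-34 switched on is under 0.7 times the count with it off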); conditions: A549 miR-34 inducible, Hoechst nuclei count, 48 h
# [3] = viability rescue of complex I mutant cybrids, primary screen, cell-based, galactose medium, ATP luminescence (AID 1645843;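 active means z-score of at least 1.8 in each of two replicates, scored against plate mean and spread of sample wells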;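 further: positive z means more ATP and so rescue of galactose-driven cybrid death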); conditions: complex I mutant cybrid cells, 72 h, stronger effect = higher value
# [4] = circadian clock period modulators, cell-based, LOPAC library, luminescence reporter (AID 2774); conditions: circadian reporter cells, at 7 µM, actives lie on both sides;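 further: values are relative to mean of DMSO wells on each plate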
# [5] = test system: Hepatitis C virus NS3 helicase; test: HCV NS3 helicase inhibitors, primary screen, biochemical, fluorescence polarization, LOPAC1280 library (AID 687035; in the data active means inhibition above about 37%); conditions: Purified HCV NS3 helicase, Cy5-dT15 ssDNA binding fluorescence polarization; stronger effect = higher value; concentration not given here
# [6] = Cy5 fluorescence quenching or enhancement artefacts, artefact control for HCV NS3 helicase inhibitor project, biochemical, LOPAC1280 (AID 687037); conditions: Cy5-DNA-NS3h complex fluorescence interference counterscreen
# [7] = phospholipid biosynthesis inhibitors in animal cells, primary screen, cell-based, LOPAC library, screen 4 (AID 1347384); conditions: phospholipid biosynthesis inhibition screen, at 10 µM
# [8] = test system: Aerobactin synthetase IucA (Klebsiella pneumoniae, hypervirulent); test: IucA enzyme inhibition, biochemical, LOPAC library, absorbance readout (AID 1346212); conditions: IucA enzyme assay, absorbance (OD) readout; stronger effect = lower value;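 tested at 8 µM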;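 further: 100% = no compound wells and 0% = no enzyme wells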
# [9] = stronger effect = lower value, cell number ratio, induced over uninduced
# [10] = measured here: relative caspase fold change +Dox/-Dox
# [11] = measured here: total cells with miR-34 induction, stronger effect = lower value
# [12] = measured here: total cells without miR-34 induction
SMILES,remaining activity [1],"fold change [2, 9]","fold change [2, 10]","cell count [2, 11]","cell count [2, 12]",z-score [3],period change [4],inhibition [5],fluorescence ratio (interference) [6],fold change ([2]; stronger effect = lower value),outcome [7],remaining activity [8]
CC1=C(O)C(=O)[C@@H]2O[C@@H]2C1=O,113% (inactive),0.983 (inactive),1,7990,8130,0.005 (inactive),–,–,–,–,–,–
CCCN(CCC)C1CCc2ccc(O)cc2C1 (stereo not given),121% (inactive),–,0.963 and 0.686,10200 and 7960,10500 and 7600,-0.285 (inactive) and -0.13 (inactive),0.255 h (inactive),-4% (inactive),1 (inactive),0.974 (inactive) and 1.05 (inactive),inactive,–
CC(N)Cc1c[nH]c2ccc(OCc3cccs3)cc12 (stereo not given),105% (inactive),–,0.892 and 0.841 and 0.895,9650 and 5700 and 7970,8810 and 5500 and 8110,-0.655 (inactive) and -0.22 (inactive),-0.015 h (inactive),-2% (inactive),0.9 (inactive),1.09 (inactive) and 1.04 (inactive) and 0.983 (inactive),inactive,–
N#Cc1ccc(N2CCN(C(=O)COc3ccc4[nH]cc(CCN)c4c3)CC2)cc1,112% (inactive),0.857 (inactive),1.69,8510,9930,0.16 (inactive),–,–,–,–,inactive,–
CCCN(CCC)C1CCc2cccc(O)c2C1 (stereo not given),106% (inactive),–,0.862 and 0.742,10400 and 8490,10700 and 8870,0.025 (inactive) and -0.42 (inactive),-0.07 h (inactive),2% (inactive),1 (inactive),0.975 (inactive) and 0.957 (inactive),inactive,–
N[C@@H](Cn1oc(=O)[nH]c1=O)C(=O)O,106% (inactive),0.917 (inactive),0.755,8070,8800,-0.215 (inactive),–,-2% (inactive),1 (inactive),–,inactive,109% (inactive)
Cc1o[nH]c(=O)c1CC(N)C(=O)O (stereo not given),111% (inactive) and 121% (inactive),0.968 (inactive) and 0.976 (inactive) and 0.969 (inactive),1.08 and 0.707 and 0.956,10200 and 8490 and 9480,10500 and 8700 and 9780,0.295 (inactive) and -0.475 (inactive) and -0.075 (inactive),-0.03 h (inactive),-4% (inactive),0.9 (inactive),–,inactive,–
OC(Cc1ccncc1)C(Cl)(Cl)Cl (stereo not given),118% (inactive),0.921 (inactive),0.736,9270,10100,-0.53 (inactive),–,–,–,–,–,–
C[N+]1(C)CCc2cc3c(cc2[C@H]1[C@@H]1OC(=O)c2c1ccc1c2OCO1)OCO3,123% (inactive) and 114% (inactive),–,–,–,–,–,-0.02 h (inactive),-3% (inactive),1 (inactive),–,–,119% (inactive)
C[N+]1(C)CCC(OC(=O)C(c2ccccc2)c2ccccc2)CC1,93.9% (inactive),–,1.12 and 0.994,9760 and 8710,9910 and 9120,0.275 (inactive) and 1.67 (inactive),0.03 h (inactive),-2% (inactive),1.1 (inactive),0.984 (inactive) and 0.955 (inactive),–,107% (inactive)
COc1ccc(-n2nc(C(F)(F)F)cc2-c2ccc(Cl)cc2)cc1,119% (inactive),0.91 (inactive),0.729,7020,7710,-0.695 (inactive),0.125 h (inactive),–,–,–,–,109% (inactive)
Fc1ccc(C(OCCN2CCN(C/C=C/c3ccccc3)CC2)c2ccc(F)cc2)cc1,116% (inactive),0.843 (inactive),1.03,2280,2710,-1.23 (inactive),–,–,–,–,–,–
CCC(Oc1ccc(Cl)cc1)C(=O)OC1CC2CCC(C1)N2C (stereo not given),88.1% (inactive),0.91 (inactive),1.03,8430,9270,-0.285 (inactive),–,–,–,–,–,–
CC(C)(C)NCC(O)COc1cccc2[nH]c(C#N)cc12 (stereo not given),115% (inactive),0.911 (inactive),1.8,9030,9910,0.025 (inactive),–,–,–,–,–,–
Oc1ccc2c3c1O[C@H]1c4c(c5ccccc5n4Cc4ccccc4)C[C@@]4(O)C(C2)N(CC2CC2)CC[C@]314,94.5% (inactive),–,1.27,2600,2780,-1.2 (inactive),–,–,–,0.935 (inactive),–,–
O=C1/C(=C/c2ccccc2)C[C@@]2(O)C3Cc4ccc(O)c5c4[C@@]2(CCN3CC2CC2)[C@H]1O5,97.5% (inactive),–,0.83,919,833,-1.12 (inactive),–,–,–,1.1 (inactive),–,–
COc1cc2c(cc1O)C(CCc1ccc(Cl)cc1)N(C)CC2 (stereo not given),109% (inactive),0.951 (inactive),1.1,7110,7480,-0.615 (inactive),–,–,–,–,–,–
CC(C)n1cnc2c(C(=O)N[C@H]3CN4CCC3CC4)cc(Cl)cc21,102% (inactive),0.928 (inactive),0.88,8010,8630,2.03 (inactive),–,–,–,–,–,–
CN(C)c1ccc(/C=C2\CCCN=C2c2cccnc2)cc1,94.5% (inactive),0.947 (inactive),1.33,8030,8480,-0.4 (inactive),–,–,–,–,–,–
